PubChem BioAssay (EPA / NIEHS)
Inconclusive results are not listed. Activity calls are given as the source filed them. Rule for the calls: active = hit-call score of the fitted dose curve at least 0.9, where 1 is the maximum; inconclusive = response in the unintended direction; inactive = score below 0.9.

What was measured:
[1] = biological target: human Beta-secretase (BACE), BACE1 (gene 23621) (UniProt P56817); test: NVS_ENZ_hBACE: NovaScreen (NVS) Enzymatic Assay for human Beta-secretase (BACE) (AID 2283140);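 note: hits are inhibitors that reduce fluorescent substrate signal versus DMSO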
Description: NVS_ENZ_hBACE is a biochemical, single-readout assay that uses extracted gene-proteins from SF9 in a cell-free assay. Measurements were taken 1 hour after chemical dosing in a 96-well plate.NVS_ENZ_hBACE is one of one assay component(s) measured or calculated from the NVS_ENZ_hBACE assay. It is designed to make measurements of enzyme activity, a form of enzyme reporter, as detected with fluorescence intensity signals by Fluorescence technology.Data from the assay component NVS_ENZ_hBACE was analyzed into 1 assay endpoint. This assay endpoint, NVS_ENZ_hBACE, was analyzed in the positive analysis fitting direction relative to DMSO as the negative control and baseline of activity. Using a type of enzyme reporter, loss-of-signal activity can be used to understand changes in the enzymatic activity as they relate to the gene BACE1. Furthermore, this assay endpoint can be referred to as a primary readout, because […]. To generalize the intended target to other relatable targets, this assay endpoint is annotated to the protease intended target family, where the subfamily is aspartate protease.
Binding assays used specific radioligands (tritiated, iodinated) with non-radioactive competitive displacement ligands in agonist or antagonist protocols (as indicated) and various reference compounds and inhibitors to titrate specific binding to receptors and transporters. Most enzyme assays (CYPs, kinases, phosphatases, proteases, HDACs) used recombinant protein and specific substrates (fluorescence mostly, some colorimetric and radioactive) and inhibitors, followed by a biochemical separation of substrate and product. All assays for the biochemical HTS were initially run in duplicate at a single concentration (10 uM for CYP450 assays and 25 uM for all others). […] Each assay was run with positive and negative controls, and concurrent controls on every plate. The follow-up (secondary) screen tested active chemical-pairs in concentration series, as well as a few additional assays not tested in the primary screen, some selected negative inactives, and several cases re-run in the concentration series for confirmatory purposes.

Caspase-3 (Homo sapiens) = Caspase-3 (Homo sapiens) (UniProt P42574); test: NVS_ENZ_hCASP3: NovaScreen (NVS) Enzymatic Assay for human Caspase 3 (CASP3) (AID 2283139)
Summary of the method: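 Single-concentration screening at 25 uM in duplicate, with concentration-response follow-up to a 50 uM maximum for chemicals passing the threshold. Caspase-3 (human, E. coli-expressed) activity was read as substrate fluorescence after 1 h, with loss of signal relative to DMSO.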

[2] = biological target: human Caspase 5 (CASP5), CASP5 (gene 838) (UniProt P51878); test: NVS_ENZ_hCASP5: NovaScreen (NVS) Enzymatic Assay for human Caspase 5 (CASP5) (AID 2283137)
Summary of the method: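 Fluorescent substrate readout of CASP5 activity (loss-of-signal), measured 2 h post-dose. Protein expressed in E. coli. Primary screen duplicate at 25 uM; actives meeting threshold (e.g., 30% inhibition) rerun singleton, max 50 uM.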

[3] = biological target: human Acid Phosphatase 1 (ACP1), ACP1 (gene 52) (UniProt P24666); test: NVS_ENZ_hACP1: NovaScreen (NVS) Enzymatic Assay for human Acid Phosphatase 1 (ACP1) (AID 2283136)
Summary of the method: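 Cell-free fluorescence read-out of phosphatase activity, substrate and product separated by mobility shift, taken 1.5 h after compound addition; protein produced in Sf9. Single 25 uM duplicate screen, followed by concentration series for actives, scored as signal loss relative to DMSO.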

[4] = biological target: human AKT serine/threonine Kinase 1 (AKT1), AKT1 (gene 207) (UniProt P31749); test: NVS_ENZ_hAKT1: NovaScreen (NVS) Enzymatic Assay for human AKT serine/threonine Kinase 1 (AKT1) (AID 2283138)
Summary of the method: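 Fluorescence and mobility-shift readout of kinase activity, taken 1 h post-dosing in a cell-free format with recombinant protein. Primary screen at 25 uM in duplicate; hits (e.g. 30% inhibition) retested in concentration series topping at 50 uM.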

CDK2 (gene 1017) = CDK2 (gene 1017) (UniProt P24941); test: NVS_ENZ_hCDK2: NovaScreen (NVS) Enzymatic Assay for human Cyclin-Cependent Kinase 2 (CDK2) (AID 2283144)
Description: NVS_ENZ_hCDK2 is a biochemical, single-readout assay that uses extracted gene-proteins in a cell-free assay. Measurements were taken 1 hour after chemical dosing in a 384-well plate.NVS_ENZ_hCDK2 is one of one assay component(s) measured or calculated from the NVS_ENZ_hCDK2 assay. It is designed to make measurements of enzyme activity, a form of enzyme reporter, as detected with fluorescence intensity signals by Fluorescence and electrophoretic mobility shift technology.Data from the assay component NVS_ENZ_hCDK2 was analyzed into 1 assay endpoint. This assay endpoint, NVS_ENZ_hCDK2, was analyzed in the positive analysis fitting direction relative to DMSO as the negative control and baseline of activity. Using a type of enzyme reporter, loss-of-signal activity can be used to understand changes in the enzymatic activity as they relate to the gene CDK2. Furthermore, this assay endpoint can be referred to as a primary readout, because this assay has produced multiple assay endpoints where this one serves a enzymatic activity function. To generalize the intended target to other relatable targets, this assay endpoint is annotated to the kinase intended target family, where the subfamily is serine/threonine kinase. […]

[5] = biological target: human Casein Kinase 1-delta (CK1D), CSNK1D (gene 1453) (UniProt P48730); test: NVS_ENZ_hCK1D: NovaScreen (NVS) Enzymatic Assay for human Casein Kinase 1-delta (CK1D) (AID 2283148)
Summary of the method: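 Recombinant human CK1-delta, cell-free; fluorescent substrate with electrophoretic mobility-shift separation of product, read 1 h after dosing. Single 25 uM duplicate screen, then concentration-response up to 50 uM; loss of signal vs DMSO.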

[6] = biological target: human Caspase 4 (CASP4), CASP4 (gene 837) (UniProt P49662); test: NVS_ENZ_hCASP4: NovaScreen (NVS) Enzymatic Assay for human Caspase 4 (CASP4) (AID 2283143)
Summary of the method: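 Compounds were first tested in duplicate at 25 uM, and hits were titrated singly to a 50 uM maximum. Recombinant protease from E. coli was read by fluorescence 2 h post-dose, and activity loss was fitted against the DMSO baseline.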

[7] = biological target: human Caspase 8 (CASP8), CASP8 (gene 841) (UniProt Q14790); test: NVS_ENZ_hCASP8: NovaScreen (NVS) Enzymatic Assay for human Caspase 8 (CASP8) (AID 2283146)
Summary of the method: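 The primary screen tested compounds in duplicate at a single 25 uM concentration, with actives followed up in concentration series. Activity of recombinant (E. coli) protease was measured by fluorescence 1 h post-dose, as signal loss against DMSO.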

Sequence of human AKT serine/threonine Kinase 1 (AKT1), AKT1 (gene 207) (P31749 whole entry, looked up): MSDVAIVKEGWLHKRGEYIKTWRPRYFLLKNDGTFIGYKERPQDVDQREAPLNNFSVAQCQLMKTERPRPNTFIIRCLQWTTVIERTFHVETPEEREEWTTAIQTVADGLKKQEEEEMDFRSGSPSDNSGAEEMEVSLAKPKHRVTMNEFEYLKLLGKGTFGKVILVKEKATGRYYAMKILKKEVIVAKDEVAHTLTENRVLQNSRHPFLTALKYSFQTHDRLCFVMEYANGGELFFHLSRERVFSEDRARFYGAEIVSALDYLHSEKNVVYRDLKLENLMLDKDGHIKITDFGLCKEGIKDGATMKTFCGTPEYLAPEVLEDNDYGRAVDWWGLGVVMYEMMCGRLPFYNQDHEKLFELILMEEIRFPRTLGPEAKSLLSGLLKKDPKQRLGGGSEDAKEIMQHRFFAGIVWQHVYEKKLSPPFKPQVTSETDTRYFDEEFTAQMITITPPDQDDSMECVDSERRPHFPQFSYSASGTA
Sequence of human Caspase 5 (CASP5), CASP5 (gene 838) (P51878 whole entry, looked up): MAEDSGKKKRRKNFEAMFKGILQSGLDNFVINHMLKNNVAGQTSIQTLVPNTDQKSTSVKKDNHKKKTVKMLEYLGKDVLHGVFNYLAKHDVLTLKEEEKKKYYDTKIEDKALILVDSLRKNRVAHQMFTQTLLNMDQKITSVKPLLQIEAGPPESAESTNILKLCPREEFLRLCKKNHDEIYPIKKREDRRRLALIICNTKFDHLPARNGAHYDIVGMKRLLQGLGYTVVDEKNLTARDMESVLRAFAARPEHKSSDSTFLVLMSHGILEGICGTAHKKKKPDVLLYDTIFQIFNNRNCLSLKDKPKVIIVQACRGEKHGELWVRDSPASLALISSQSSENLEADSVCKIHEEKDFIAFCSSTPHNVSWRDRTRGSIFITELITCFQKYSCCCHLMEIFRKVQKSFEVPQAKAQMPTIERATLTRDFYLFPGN
Sequence of human Casein Kinase 1-delta (CK1D), CSNK1D (gene 1453) (P48730 whole entry, looked up): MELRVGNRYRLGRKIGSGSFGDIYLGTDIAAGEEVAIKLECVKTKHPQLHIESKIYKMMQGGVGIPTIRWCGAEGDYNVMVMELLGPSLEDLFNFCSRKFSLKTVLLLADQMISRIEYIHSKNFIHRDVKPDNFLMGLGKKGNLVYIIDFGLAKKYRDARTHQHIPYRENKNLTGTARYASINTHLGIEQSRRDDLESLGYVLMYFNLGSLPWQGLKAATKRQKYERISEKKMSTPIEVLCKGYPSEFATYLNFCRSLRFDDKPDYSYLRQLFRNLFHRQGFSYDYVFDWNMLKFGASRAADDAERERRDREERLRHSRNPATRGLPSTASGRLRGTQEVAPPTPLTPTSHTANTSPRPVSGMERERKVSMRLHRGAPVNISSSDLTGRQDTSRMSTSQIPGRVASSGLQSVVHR
Sequence of human Beta-secretase (BACE), BACE1 (gene 23621) (P56817 whole entry, looked up): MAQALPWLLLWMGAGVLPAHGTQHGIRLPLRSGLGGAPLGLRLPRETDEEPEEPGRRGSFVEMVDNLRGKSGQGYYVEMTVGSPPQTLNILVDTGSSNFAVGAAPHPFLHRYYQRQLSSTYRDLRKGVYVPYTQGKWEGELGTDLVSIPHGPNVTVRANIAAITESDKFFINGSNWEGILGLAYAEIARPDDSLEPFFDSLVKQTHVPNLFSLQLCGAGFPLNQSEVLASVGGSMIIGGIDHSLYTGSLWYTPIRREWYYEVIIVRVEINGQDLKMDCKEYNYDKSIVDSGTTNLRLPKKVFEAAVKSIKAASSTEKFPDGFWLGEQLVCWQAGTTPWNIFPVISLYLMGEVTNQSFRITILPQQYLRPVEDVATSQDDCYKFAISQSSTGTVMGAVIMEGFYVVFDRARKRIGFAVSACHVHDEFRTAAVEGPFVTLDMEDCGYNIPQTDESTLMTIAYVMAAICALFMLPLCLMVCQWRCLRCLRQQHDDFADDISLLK
Sequence of human Caspase 4 (CASP4), CASP4 (gene 837) (P49662 whole entry, looked up): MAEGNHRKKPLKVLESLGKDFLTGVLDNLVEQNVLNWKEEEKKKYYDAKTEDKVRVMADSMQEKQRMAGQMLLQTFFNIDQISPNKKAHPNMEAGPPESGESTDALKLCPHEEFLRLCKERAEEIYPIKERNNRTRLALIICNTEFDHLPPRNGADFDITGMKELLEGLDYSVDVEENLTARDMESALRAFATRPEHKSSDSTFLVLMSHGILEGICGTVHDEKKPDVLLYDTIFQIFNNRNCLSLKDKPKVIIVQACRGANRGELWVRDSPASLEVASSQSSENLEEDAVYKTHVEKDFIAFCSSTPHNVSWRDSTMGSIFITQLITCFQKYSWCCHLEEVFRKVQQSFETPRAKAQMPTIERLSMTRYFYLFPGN
Sequence of Caspase-3 (Homo sapiens) (P42574 whole entry, looked up): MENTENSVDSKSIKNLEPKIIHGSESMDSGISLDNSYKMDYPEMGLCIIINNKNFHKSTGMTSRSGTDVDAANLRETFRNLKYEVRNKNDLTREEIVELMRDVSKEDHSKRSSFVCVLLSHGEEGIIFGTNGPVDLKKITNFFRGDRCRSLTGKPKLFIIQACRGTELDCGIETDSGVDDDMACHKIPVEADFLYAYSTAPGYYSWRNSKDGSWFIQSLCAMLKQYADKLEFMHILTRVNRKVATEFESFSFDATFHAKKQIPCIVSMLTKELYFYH
Sequence of human Caspase 8 (CASP8), CASP8 (gene 841) (Q14790 whole entry, looked up): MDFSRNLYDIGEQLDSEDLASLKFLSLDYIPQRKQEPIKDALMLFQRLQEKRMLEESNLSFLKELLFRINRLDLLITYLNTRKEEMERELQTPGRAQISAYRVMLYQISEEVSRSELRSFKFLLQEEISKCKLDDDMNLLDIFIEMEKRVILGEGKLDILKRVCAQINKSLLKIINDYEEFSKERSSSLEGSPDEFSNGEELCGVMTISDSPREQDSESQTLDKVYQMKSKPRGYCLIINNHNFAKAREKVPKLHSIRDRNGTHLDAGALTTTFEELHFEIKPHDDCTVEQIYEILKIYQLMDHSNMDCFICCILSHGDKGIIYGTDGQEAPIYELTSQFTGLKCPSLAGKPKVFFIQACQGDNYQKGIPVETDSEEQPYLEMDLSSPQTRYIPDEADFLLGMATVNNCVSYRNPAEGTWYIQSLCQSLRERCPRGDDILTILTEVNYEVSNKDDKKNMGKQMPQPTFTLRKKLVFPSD
Sequence of human Acid Phosphatase 1 (ACP1), ACP1 (gene 52) (P24666 whole entry, looked up): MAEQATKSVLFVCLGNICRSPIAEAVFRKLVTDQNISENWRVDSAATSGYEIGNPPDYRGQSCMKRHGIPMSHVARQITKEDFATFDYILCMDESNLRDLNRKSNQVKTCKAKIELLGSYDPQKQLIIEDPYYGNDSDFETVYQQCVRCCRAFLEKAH

In the case of `CCN(CC)CCOc1ccc(C(=C(Cl)c2ccccc2)c2ccccc2)cc1`, the AC50 [1] is reported as 14.7 µM (active).
With `CCCCCCCC(=O)OC` the outcome (Caspase-3 (Homo sapiens)) was “inactive”.
`Cn1cnc2c1c(=O)[nH]c(=O)n2C` was tested, and the outcome [2] was “inactive”.
In the case of `COc1ccc(OC(F)(F)F)cc1CN[C@H]1CCCN[C@H]1c1ccccc1`, the outcome [3] is reported as “inactive”, the outcome [4] is reported as “inactive” and the outcome (CDK2 (gene 1017)) is reported as “inactive”. For the same compound, the outcome [5] was “inactive”.
`CN(C)C(=O)NC1(c2ccccc2)CCN(CC[C@@]2(c3ccc(F)c(F)c3)CN(C(=O)c3ccccc3)CCO2)CC1` was tested, and the outcome [4] was “inactive” and the outcome (Caspase-3 (Homo sapiens)) was “inactive”.
With `CCc1cc(C2=C(C(=O)O)N(c3ccccc3C(F)(F)F)S(=O)(=O)c3ccccc32)cc2c1OCO2` the outcome [2] was “inactive”, the AC50 [1] was 6.05 µM (active) and the outcome [6] was “inactive”.
`S=c1[nH]c2ccccc2s1` was tested, and the outcome [4] was “inactive” and the outcome [6] was “inactive”.
For `CCc1nc(N)nc(N)c1-c1ccc(Cl)cc1`, the outcome [1] was “inactive”.
In the case of `Cc1cc(SC2=C(O)C[C@@](CCc3ccc(N)cc3)(C(C)C)OC2=O)c(C(C)(C)C)cc1CO`, the outcome [1] is reported as “inactive”.
With `CN(C)C(=O)NC1(c2ccccc2)CCN(CCC[C@]2(c3ccc(Cl)c(Cl)c3)CCCN(C(=O)c3ccccc3)C2)CC1` the outcome [5] was “inactive”.
`CC(C)(C)c1ccccc1` was tested, and the outcome [1] was “inactive”.
With `CCCC(=O)O` the outcome [4] was “inactive”.
`O=Cc1ccccc1C=O` was tested, and the outcome [2] was “inactive”.
With `Cc1ccc(-c2cc(C(F)(F)F)nn2-c2ccc(S(N)(=O)=O)cc2)cc1` the outcome [6] was “inactive”.
`O=C(N[C@@H](c1ccccc1)[C@@H]1CCCCN1)c1cccc(C(F)(F)F)c1Cl` was tested, and the outcome [5] was “inactive”.
`CC(C)c1cccc(C(C)C)c1` was tested, and the outcome [7] was “inactive”.
